Only some compounds are listed: those with a hit (about 3.9% of all), similar ones and a draw of the others.
BH1578 lux ind – quorum light induction in luxS cqsA deficient V. cholerae; activation, % at 18.7 µM; V. cholerae BH1578 lux reporter, luminescence, 6 h; actives 0.16% (n = 350,000); in the data active = activation mostly above about 9.7%, no sharp cut-off; inconclusive = no clear call, values can overlap the other calls; inactive = mostly below about 3.7%
MazEF act – MazEF (E. coli) toxin RNase activation. P0AE70. FAM/BHQ RNA-DNA oligo cleavage fluorescence, 5 h. activation, % at 20 µM. actives 0.32% (n = 350,000). AID 504720; in the data active = activation above about 50%
Target sequence (P0AE70 whole entry, looked up): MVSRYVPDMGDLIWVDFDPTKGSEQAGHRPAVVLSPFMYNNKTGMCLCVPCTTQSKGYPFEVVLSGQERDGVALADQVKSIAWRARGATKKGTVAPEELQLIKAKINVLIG
Autofluor counter – counter-screen for toxin protease inhibitors: compound fluorescence | compound autofluorescence counterscreen, microsphere flow cytometry; hits give high values | fluorescence intensity (no concentration beside the values) | actives 3.1% (n = 360,000); in the data active = fluorescence intensity above about 16000; inconclusive = no clear call, values can overlap the other calls
BoNT F protease – inhibitors of Botulinum neurotoxin F light chain protease; inhibition, % at 10 µM; AID 588497; Multiplex microsphere protease cleavage assay, flow cytometry; actives 0.22% (n = 360,000); in the data active = inhibition above about 35%, passing the limit was not always enough; inconclusive = no clear call, values can overlap the other calls; also: plate controls were buffer without enzyme for full effect and enzyme alone for no effect
Anthrax LF prot – anthrax lethal factor protease inhibition | P15917 | multiplex microsphere protease cleavage assay, LF | inhibition, % at 10 µM | actives 0.12% (n = 360,000) | AID 588501; also: plate controls were buffer without enzyme for full effect and enzyme alone for no effect
BoNT-A LC inh2 – BoNT A light chain protease inhibition; inhibition, % at 10 µM; multiplex microsphere protease substrate cleavage, flow cytometry; actives 0.17% (n = 360,000); also: plate controls were buffer without enzyme for full effect and enzyme alone for no effect
Active calls of the source: *; i = inactive; ? = inconclusive; . = no result given; + = active, no number. Rule as the data show it, unless noted: active = inhibition above about 30%; inconclusive = no clear call, values can overlap the other calls; inactive = below that.

SMILES | BH1578 lux ind | MazEF act | Autofluor counter | BoNT F protease | Anthrax LF prot | BoNT-A LC inh2
Cc1cc2nc3c(=O)[nH]c(=S)[nH]c3nc2cc1NC(=O)C(F)(F)F | 0 | + | 4037 | -17 | -2 | -5
CCOC(=O)C1CCCN(Cc2ccc3c(c2)OCO3)C1 (stereo not given) | i | 1 | 16327* | -4 | -1 | 0
Cc1cc(-n2c(SCC(=O)Nc3ccc(Br)cc3)nc3n[nH]c(C)c3c2=N)ccc1Cl | -1 | -23 | 5729 | 3 | -3 | 1
CCOC(=O)CSc1nnc(CNC(=O)c2ccc(S(=O)(=O)N3CCCCC3)cc2)n1C | -1 | -1 | 20926* | 7 | -5 | 5
COC(=O)c1cc(OC)c(OC)cc1NC(=O)CN1CCCCC1 | i | -4 | 22761* | -4 | -4 | 0
COc1cccc(C(=O)Nc2nnc(Cc3ccc(OC)c(OC)c3)s2)c1 | 0 | 3 | 6392 | -5 | -7 | -1
O=C(O)CCC(=O)CCC(=O)c1ccccc1 | 0 | 14 | 23543* | -3 | -2 | ?
O=C1/C(=C/c2cccnc2)Oc2cc(OS(=O)(=O)c3ccccc3)ccc21 | 0 | -2 | 10783 | -1 | 2 | 0
CC1CCCN(C(=O)C2c3ccccc3C(=O)N3CCc4ccccc4C23)C1 (stereo not given) | i | 4 | 23724* | -5 | 0 | -2
COCCN(CCOC)C(=O)c1ccc(NS(=O)(=O)c2ccc3c(c2)OCCO3)cc1 | i | 6 | 6274 | 4 | 0 | 1
COc1ccc(CC(=O)NNC(=O)c2c(-c3ccccc3Cl)noc2C)cc1OC | 0 | 0 | 5843 | -2 | -7 | -1
O=C(OCC(=O)N1CCCC1)c1c(Cl)ccc(Cl)c1Cl | i | 6 | 2888 | 6 | -4 | -3
O=S(=O)(Nc1cc(Cl)ccn1)c1ccc(Cl)cc1 | 0 | 3 | 17683* | -6 | -2 | -4
COc1cccc(CNC(=O)[C@@H]2CCCN2C(=O)[C@H]2CCCCN2C(=O)c2c(F)cccc2F)c1 | . | . | 4412 | 2 | -4 | 0
CCOc1cccc(=O)c2c(C)n(Cc3ccco3)c(C)c12 | 11 | 13 | 22022* | 1 | -2 | 2
CC(=O)Nc1ccc(C2=CC(=O)CC(C)(C)C2)cc1 | 5 | 2 | 3960 | -3 | 5 | 0
COc1ncnc2c1oc1nc(C(C)C)c3c(c12)CC(C)(C)OC3 | 0 | 5 | 8652 | 11 | 1 | 1
CC1(C)CC(NC(=O)C23CCC(C)(C(=O)C2)C3(C)C)CC(C)(C)N1 (stereo not given) | 1 | 0 | 21112* | 4 | 2 | 4
O=C(Nc1nnc(C2CCCO2)s1)c1ccc(Br)cc1 (stereo not given) | 0 | 0 | 23157* | 0 | -4 | 0
Cc1ccc(CN(C(=O)c2csnn2)C(C(=O)NC2CCCC2)c2ccco2)cc1 (stereo not given) | 0 | 13 | 3847 | -7 | 5 | -2
Clc1ccc(Oc2cnc3ccccc3n2)cc1 | i | -9 | 24944* | -4 | -3 | -2
CCOC(=O)c1cc2c(=O)n3ccccc3nc2n(Cc2ccc(Cl)cc2)c1=N | 0 | + | 5669 | -4 | 2 | 1
CCOC(=O)C(=O)Nc1ccccc1C(=O)NC(C)C | 0 | 4 | 22964* | 0 | -1 | 0
CN1CCN(c2ccc(CNC(=O)C3(C)Cc4c(-c5ccc(C(N)=O)cc5)ccnc4O3)cc2)CC1 (stereo not given) | i | . | 3534 | 0 | 0 | 0
O=C(N=c1ccn(-c2nc3ccccc3nc2NS(=O)(=O)c2ccc(Cl)cc2)cc1)c1cccs1 | -1 | 92* | 5100 | -2 | -4 | 0
SMILES | BH1578 lux ind | MazEF act | Autofluor counter | BoNT F protease | Anthrax LF prot | BoNT-A LC inh2
CC(C)c1nc2scc(-c3ccc(Cl)cc3)c2c(=O)n1N | 0 | 10 | 3541 | -7 | -8 | 0
Cc1ccc(C(=O)Nc2cccc(C(=O)N/N=C/c3ccc(F)cc3)c2)cc1 | -4 | 63* | 3414 | 6 | -8 | -1
Cc1ccccc1NC(=O)Cc1nc(COC(=O)C(C)C)cs1 | i | 6 | 5285 | -6 | -3 | -2
COc1ccc(Cn2nnnc2C(c2cc3ccc(OC)cc3[nH]c2=O)N2CCC(C)CC2)cc1 (stereo not given) | -5 | -3 | 31718* | -3 | 5 | -2
O=C(Nc1ccc(Cl)cc1Cl)NC1CCCC1 | 0 | 5 | 2382 | -13 | -2 | -1
COc1ccc(/C(C)=C2\SC(=S)N(CCC(=O)O)C2=O)cc1 | i | 0 | 20765* | 0 | 0 | 0
Cc1c(/C=N/NC(N)=O)c2ccccn2c1C(=O)c1ccc(F)cc1 | 0 | 6 | 2688 | -2 | -1 | 1
COc1cc(CN2CCCC(N3CCN(c4ccc(F)cc4)CC3)C2)ccc1F (stereo not given) | 0 | -1 | 4053 | 20 | 5 | -1
O=C1c2cc(O)c(O)cc2OC(c2ccc(O)c(O)c2)C1O (stereo not given) | . | 3 | 3623 | 3 | -11 | 0
CCC(=O)N1CCc2cc(S(=O)(=O)CCC(=O)NCc3ccccc3OC)ccc21 | i | -32 | 4113 | 2 | -2 | 0
COc1ccc(NC(=O)C2CCN(S(=O)(=O)c3cccc4nonc34)CC2)c(OC)c1 | -4 | 17 | 3744 | -14 | -3 | -2
Cc1cc(/C=C2\C(=O)NC(=O)N(c3cccc(Br)c3)C2=O)c(C)n1C | i | 230* | 2594 | -2 | 0 | 0
O=C(O)c1cc(-c2ccc3c(c2)OCO3)nc2ccccc12 | i | -5 | 3689 | -8 | -2 | 0
O=C(COc1ccc(S(=O)(=O)NC2CCCCC2)cc1Cl)N1CCN(c2ccccc2)CC1 | i | -2 | 22544* | 5 | -3 | ?
O=C(O)c1[nH]c2ccccc2c1NS(=O)(=O)c1ccc(F)cc1 | i | 4 | . | . | . | .
CCOC(=O)C1CCCN(C(=O)c2cccnc2Oc2ccccc2)CC1 (stereo not given) | -1 | . | 3956 | -2 | -8 | 0
CC(C)(C)c1nnc(NS(=O)(=O)c2ccc([N+](=O)[O-])cc2)s1 | i | -1 | 3591 | -23 | 12 | 2
CCN(CC)CCSc1nc(O)c(-c2ccccc2)c(=O)[nH]1 | -6 | 4 | 17285* | -3 | -2 | -2
CCCCN(CCCC)CCCNC(=O)CC1Oc2ccc(C)cc2NC1=O (stereo not given) | 0 | 1 | 23832* | -6 | -2 | -5
CN(c1ccccc1C(=O)Nc1cccc(Cl)c1Cl)S(C)(=O)=O | -1 | 5 | 22508* | 0 | -2 | 0
CCCc1cc(C(N)=O)c(NC(=O)c2cc(C)on2)s1 | i | 6 | 16687* | -2 | -14 | ?
Cc1cc(C)n(-c2nc(NCCN(C)C)c3c4c(sc3n2)COC(C)(C)C4)n1 | 0 | 13 | 3541 | 29 | ? | 1
CCC(C(=O)OC)n1cnc2c(nnn2-c2ccc(OC)cc2)c1=O (stereo not given) | 0 | 1 | 10840 | 5 | -2 | 0
COc1ccc(NC(=O)c2ccccc2NC(=O)NC2CCCCC2)cc1 | i | -15 | 23203* | -2 | -4 | 1

Bioassay records as filed in PubChem BioAssay.
